Several values for one entry are separate records, joined by “and”; a condition that tells them apart may be missing. Equal values may be shown once. Results filed as inconclusive are left out. Activity calls are given as the source filed them. Calls follow the shape of the full dose curve.

For the experiment, the target named is Bile acid receptor (Homo sapiens) (UniProt Q96RI1). Put plainly: qHTS assay for small molecule agonists of farnesoid X receptor signaling (AID 588527).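 Also: series mostly up to about 77 µM; 0% = vehicle basal and 100% = reference agonist.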 The settings on record: HEK293T FXR-UAS-bla, beta-lactamase ratio, 16 h; hits give high values. From the text: NIH Chemical Genomics Center [NCGC] U.S. Environmental Protection Agency [EPA] National Institutes of Environmental Health Sciences [NIEHS] National Toxicology Program [NTP] NCGC Assay Overview The farnesoid-X-receptor (FXR), a nuclear hormone receptor is highly expressed in liver, intestine, kidney and adrenal cortex. Natural ligands of FXR are the bile acids (Cholic acid, Chenodeoxy cholic acid etc). It is an important regulator of diverse metabolic pathways, including the bile acid homeostasis, lipid and glucose metabolisms. FXR regulates the expression of target genes by binding either as a monomer or as a heterodimer with RXR (retinoid X receptor). As FXR regulates a large number of target genes involved in bile acid, lipoprotein and glucose metabolisms, it is a potential pharmacological target for bile acid and lipid disorders. Thus screening environmental chemicals on FXR signaling can be used for the studies focused on metabolic syndrome, hepatic and intestinal toxicity etc.
Bile acid receptor (Homo sapiens), sequence (Q96RI1 whole entry, looked up): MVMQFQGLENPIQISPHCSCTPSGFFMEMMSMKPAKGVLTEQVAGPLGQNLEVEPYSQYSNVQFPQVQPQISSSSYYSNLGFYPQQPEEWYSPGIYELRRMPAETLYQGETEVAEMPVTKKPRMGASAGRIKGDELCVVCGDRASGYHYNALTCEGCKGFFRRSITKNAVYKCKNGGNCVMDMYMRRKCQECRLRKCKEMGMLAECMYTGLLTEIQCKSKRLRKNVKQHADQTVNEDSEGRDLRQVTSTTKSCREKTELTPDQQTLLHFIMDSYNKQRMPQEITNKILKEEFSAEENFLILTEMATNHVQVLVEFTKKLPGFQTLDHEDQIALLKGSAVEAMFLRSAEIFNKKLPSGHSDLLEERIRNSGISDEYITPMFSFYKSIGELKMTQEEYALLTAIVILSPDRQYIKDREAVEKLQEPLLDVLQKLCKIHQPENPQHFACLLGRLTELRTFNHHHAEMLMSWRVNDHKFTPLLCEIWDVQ
NCGC Assay Protocol Summary Using a beta-lactamase reporter-gene under control of Farnesoid X receptor (FXR) response element, a cell-based assay [GeneBLAzer FXR-UAS-bla assay developed by Invitrogen] was used to measure FXR ligands signaling. GeneBLAzer FXR-UAS-bla HEK293T cells were used with assay medium containing 10% dialyzed FBS. The assay was performed in clear bottom black Greiner 1536-well plates. Chenodeoxycholic acid and Guggulsterone were used in the screen as agonist and antagonist positive controls respectively. Library compounds were measured for their ability to stimulate the reporter gene activity. Compounds were screened in a titration series in 1536-well format. […] Data was normalized relative to Chenodeoxycholic acid control (100 uM, 100%), and DMSO only wells (basal, 0%). Concentration-response titration points for each compound were fitted to the Hill equation yielding concentrations of half-maximal stimulation (EC50) and maximal response (efficacy) values. qHTS protocol for FXR beta-lactamase assay in agonist mode [Step] [Parameter] [Value] [Description] 1. Reagent; 6 uL; 5000 cells/well 2. Incubation; 37 C for 5-7 hrs 3. Compounds; 23 nL; 0.59 nM to 92 uM 4. Controls (Chenodeoxycholic acid); 23 nL, - One column with dose response, start 200 uM, 1:2 dilutions in duplicates - Final concentrations of 100 uM and 60 uM in two columns 5. Incubation; 37 C for 16 hrs 6. Detection reagent; 1 uL of CCF4-dye 7. Incubation; RT for 2 hrs 8. Detection; Fluorescence; Envision plate reader
A general note: In qHTS, concentration-response curves come from the screen itself.
Consider `c1ccc2ccccc2c1`, for which the activation was 2.2% (inactive) and 1.82% (inactive).
With `CC(O)CCl` (stereo not given), the activation was -2.4% (inactive) and 3.49% (inactive).
For `C=C(C)C#N`, the activation was 0.805% (inactive) and -0.908% (inactive).
The value for `Cc1ccc([N+](=O)[O-])cc1C` was -0.387% (inactive) and 0.526% (inactive).
On to `C=CC(=C)C`, for which the activation is -1.71% (inactive).
The same measure for `Clc1cc(Cl)c(-c2cc(Cl)c(Cl)cc2Cl)cc1Cl`: 4.83% (inactive); for `CCCCCCCC(=O)Cl`: 0.289% (inactive).
As for `CCSC(=O)Cl`, the activation is -1.31% (inactive).
The value for `C1CCC2CCCCC2C1` (stereo not given) was -3.01% (inactive); that for `S=C=Nc1cccc2ccccc12` was -1.78% (inactive).
As to `COP(=S)(OC)Oc1ccc([N+](=O)[O-])cc1`, the activation is 0.0258% (inactive) and 2.38% (inactive).
As to `Brc1ccc(Oc2cc(Br)c(Br)cc2Br)c(Br)c1`, the activation is 0.173% (inactive) and 5.65% (inactive).
The value for `CC1=C2[C@H](/C=C(\C)C(=O)O)CC[C@@H](C)[C@H]2CC1` was -3.32% (inactive).
The value for `c1ccc(-c2ccccc2)cc1` was -2.99% (inactive) and -4% (inactive); that for `c1nc[nH]n1` was 0.583% (inactive).
The same measure for `O=C(O)COc1cc(Cl)c(Cl)cc1Cl`: -6.14% (inactive); for `CC(C)(OO)c1ccccc1`: -0.414% (inactive) and -0.341% (inactive); for `CCOc1ccc(N)cc1`: -2.12% (inactive).
For the molecule `O=S(=O)(O)c1ccccc1`, the activation was 0.473% (inactive).
The same measure for `C=CC(=O)OCC`: -1.2% (inactive); for `c1ccc2c(c1)CCCC2`: -2.64% (inactive); for `ClC(Cl)=C(c1ccc(Cl)cc1)c1ccc(Cl)cc1`: -9.46% (inactive).
The same measure for `CCCCCCCCCCCCCC(=O)O`: 0.574% (inactive); for `C[C@H]1O[C@@H](O[C@H]2[C@@H](O)C[C@H](O[C@H]3[C@@H](O)C[C@H](O[C@H]4CC[C@@]5(C)[C@H](CC[C@@H]6[C@@H]5C[C@@H](O)[C@]5(C)[C@@H](C7=CC(=O)OC7)CC[C@]65O)C4)O[C@@H]3C)O[C@@H]2C)C[C@H](O)[C@@H]1O`: -4.19% (inactive); for `Oc1ccc(Cl)cc1Cl`: -2.46% (inactive) and -2.63% (inactive).
Regarding `C=CC(C)=O`, the activation is -1.53% (inactive).
For `C#CCOS(=O)OC1CCCCC1Oc1ccc(C(C)(C)C)cc1` (stereo not given), the activation is 6.98% (inactive).
The same measure for `C=CC1CC=CCC1` (stereo not given): 1.2% (inactive) and -0.94% (inactive).
Take `COC(=O)NC(=S)Nc1ccccc1NC(=S)NC(=O)OC`: the activation is 1.1% (inactive) and -0.86% (inactive).
The same measure for `OC[C@H]1O[C@@](CO)(O[C@H]2O[C@H](CO)[C@@H](O)[C@H](O)[C@H]2O)[C@@H](O)[C@@H]1O`: -1.48% (inactive).
Take `Cc1ccc2ccccc2c1`: the activation is -0.561% (inactive).
Take `ClC(Cl)=C(Cl)Cl`: the activation is 0.975% (inactive) and -2.66% (inactive).
The same measure for `OCC1CO1` (stereo not given): -2.37% (inactive) and -0.462% (inactive).
For the molecule `CN=C=S`, the activation was 2.73% (inactive) and -2.27% (inactive).
The value for `Nc1ccc(Br)cc1` was 0.791% (inactive).
Take `CCCOC(=O)c1ccccc1C(=O)OCCC`: the activation was -0.825% (inactive) and -0.41% (inactive).
Turning to `O[C@@H]([C@H](O)[C@@H](O)CBr)[C@@H](O)CBr`, the activation is -2.21% (inactive).
The same measure for `COP(N)(=O)SC` (stereo not given): 2.48% (inactive); for `COc1nc(NC(C)C)nc(NC(C)C)n1`: 0.515% (inactive); for `O=[N+]([O-])c1ccc(Cl)c(Cl)c1`: 1.09% (inactive).

(Values after PubChem BioAssay (NCATS).)
